Holding throughout (test): growth (OD600 after 10 h); higher = more growth (less inhibition)
Assay [1] deals with E. coli TESEC Alr+ wild-type control. The following applies: compound 0.1 mM; raw OD600 reference: median of DMSO wells 0.241, cell-free background 0.041. Here is the method: (§1)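 TESEC Mtb Alr E. coli, or the Alr+ wild-type control, in 384-well plates with Prestwick library compounds at 0.1 mM and 1% DMSO, across arabinose induction levels of 1E3 to 1E7 nM. Growth is read as OD600 after 10 h at 37 °C in triplicate biological replicates.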

The test system of assay [2] is E. coli TESEC Mtb Alr. The following applies: compound 0.1 mM. Here is the method: as §1
In assay [3] the test system is E. coli TESEC Mtb Asd. The following applies: compound 0.1 mM. Here is the method: (§2)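 TESEC E. coli strains in which the native enzyme is deleted and replaced by arabinose-inducible Mtb Asd, DapB, CysH or TrpD, each grown in its selective medium. Strains were screened against the Prestwick library at 0.1 mM and 1% DMSO in 384-well format at low and high arabinose induction. Growth is read as OD600 after 10 h in triplicate.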

In assay [4] the test system is E. coli TESEC Mtb DapB. Conditions: compound 0.1 mM. How it is done:
as §2

The test system of assay [5] is E. coli TESEC Alr+ wild-type control. Conditions: compound 0.1 mM; raw OD600 reference: median of DMSO wells 0.49, cell-free background 0.052. How it is done:
(§3)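 TESEC Mtb Alr E. coli (ΔaraC ΔtolC ΔentC Δalr ΔdadX, arabinose-inducible Mtb Alr) or the Alr+ wild-type control strain, grown in defined M9-fructose medium without D-alanine in 96-well plates with Prestwick library compounds at 0.1 mM and 1% DMSO. Low Alr induction is 0.1 µM arabinose and high induction is 10 mM arabinose.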

Assay [6] has as its system E. coli TESEC Mtb Alr. Conditions: compound 0.1 mM. Here is the method:
as §3
This is another data set of the same source.

[7] abbreviates: arabinose 1000 nM, raw OD600 reference: median of DMSO wells 0.294, cell-free background 0.041.
The mark [8] stands for this setting: arabinose 10000 nM, raw OD600 reference: median of DMSO wells 0.264, cell-free background 0.041.
The mark [9] stands for this setting: arabinose 100000 nM, raw OD600 reference: median of DMSO wells 0.201, cell-free background 0.041.
Setting [10] is: arabinose 1000000 nM, raw OD600 reference: median of DMSO wells 0.193, cell-free background 0.041.
The mark [11] stands for this setting: arabinose 10000000 nM, raw OD600 reference: median of DMSO wells 0.146, cell-free background 0.041.
Where [12] appears, read: arabinose induction (level): High, raw OD600 reference: median of DMSO wells 0.331, cell-free background 0.041.
Where [13] appears, read: arabinose induction (level): Low, raw OD600 reference: median of DMSO wells 0.417, cell-free background 0.041.
Where [14] appears, read: arabinose induction (level): High, raw OD600 reference: median of DMSO wells […], cell-free background 0.041.
The mark [15] stands for this setting: arabinose induction (level): Low, raw OD600 reference: median of DMSO wells 0.227, cell-free background 0.041.
[16] abbreviates: arabinose 100 nM, raw OD600 reference: median of DMSO wells 0.413, cell-free background 0.052.
[17] abbreviates: arabinose 10000000 nM, raw OD600 reference: median of DMSO wells […], cell-free background 0.052.

Structures are written as SMILES. Counter-ions that a name gives are not always drawn. ± gives the standard deviation of the averaged measurements.

Turning to `CN(C)CCn1nnnc1SCC1=C(C(=O)O)N2C(=O)[C@@H](NC(=O)Cc3csc(N)n3)[C@H]2SC1` [Cefotiam hydrochloride], the growth in assay [1] turned out to be 0.11 ± 0.0087; in assay [2] (setting [7]) it was 0.039 ± 0.0012; in assay [2] (setting [8]), 0.0413 ± 0.00046; in assay [2] (setting [9]), 0.0507 ± 0.0078; in assay [2] (setting [10]), 0.045 ± 0.00078; in assay [2] (setting [11]) it was 0.0878 ± 0.0087. The growth was determined as 0.265 ± 0.012 in assay [3] (setting [12]); 0.34 ± 0.061 in assay [3] (setting [13]); 0.218 ± 0.018 in assay [4] (setting [14]); 0.195 ± 0.019 in assay [4] (setting [15]); 0.166 ± 0.096 in assay [5]; 0.0473 ± 0.0012 in assay [6] (setting [16]). In addition, the growth in assay [6] (setting [17]) was 0.244 ± 0.049.

Turning to `NC(=O)N1c2ccccc2C=Cc2ccccc21` [Carbamazepine], the growth in assay [1] worked out at 0.241 ± 0.0068; in assay [2] (setting [7]), 0.281 ± 0.0037; in assay [2] (setting [8]) it was 0.239 ± 0.0011; in assay [2] (setting [9]), 0.182 ± 0.032; in assay [2] (setting [10]) it was 0.173 ± 0.0066; in assay [2] (setting [11]) it was 0.142 ± 0.00057. For the same compound, the growth in assay [3] (setting [12]) worked out at 0.36 ± 0.013; in assay [3] (setting [13]), 0.35 ± 0.059; in assay [4] (setting [14]), 0.194 ± 0.018; in assay [4] (setting [15]) it was 0.237 ± 0.046; in assay [5], 0.491 ± 0.0058; in assay [6] (setting [16]), 0.405 ± 0.0088. Further, in assay [6] (setting [17]), the growth worked out at 0.272 ± 0.12.

As to `NC(=O)C(c1ccccc1)(c1ccccc1)[C@@H]1CCN(CCc2ccc3c(c2)CCO3)C1` [Darifenacin hydrobromide], the growth in assay [1] turned out to be 0.163 ± 0.011; in assay [2] (setting [7]), 0.216 ± 0.0036; in assay [2] (setting [8]) it was 0.292 ± 0.0043; in assay [2] (setting [9]), 0.16 ± 0.02; in assay [2] (setting [10]) it was 0.0999 ± 0.0027; in assay [2] (setting [11]) it was 0.146 ± 0.011. The growth turned out to be 0.156 ± 0.033 in assay [3] (setting [12]); 0.276 ± 0.01 in assay [3] (setting [13]); 0.186 ± 0.0081 in assay [4] (setting [14]); 0.205 ± 0.015 in assay [4] (setting [15]); 0.403 ± 0.013 in assay [5]; 0.411 ± 0.0056 in assay [6] (setting [16]). This compound gave a growth in assay [6] (setting [17]) of 0.272 ± 0.016.

With `CN(C)CCC(c1ccc(Br)cc1)c1ccccn1` (configuration not stated) [Brompheniramine maleate], the growth in assay [1] was determined as 0.218 ± 0.0069; in assay [2] (setting [7]), 0.293 ± 0.0063; in assay [2] (setting [8]), 0.264 ± 0.0057; in assay [2] (setting [9]), 0.209 ± 0.037; in assay [2] (setting [10]), 0.162 ± 0.0032; in assay [2] (setting [11]), 0.15 ± 0.008. Moreover, the growth in assay [3] (setting [12]) is 0.179 ± 0.0086; in assay [3] (setting [13]), 0.302 ± 0.079; in assay [4] (setting [14]) it was 0.179 ± 0.01; in assay [4] (setting [15]) it was 0.253 ± 0.025; in assay [5], 0.45 ± 0.043; in assay [6] (setting [16]) it was 0.398 ± 0.011. The compound also returned a growth in assay [6] (setting [17]) of 0.339 ± 0.02.
